Assay [1] has as its target Thioredoxin reductase 1, cytoplasmic (Rattus norvegicus) (UniProt O89049). Description: qHTS Assay for Substrates of Mammalian Selenoprotein Thioredoxin Reductase 1 (TrxR1) (AID 488772).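 Note: series mostly up to about 57 µM; 0% is about no effect; a drop in NADPH fluorescence below the no-compound background marks a TrxR1 substrate.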 In outline:
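In this dual-purpose format, potential substrates are identified from the first fluorescence read after selenite addition, not from the 8-minute delta. Rat enzyme is preincubated with NADPH and then with compound at ~22 deg C.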

For assay [2], the target named is Flap endonuclease 1 (Homo sapiens) (UniProt P39748). Description: qHTS Validation Assay for the Inhibitors of Human Flap endonuclease 1 (FEN1) (AID 488816). Note: % is set by controls: 0 for no effect and ±100 for the full control effect. In outline:
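qHTS format: compounds and 10 nM FEN1 incubated 15 min at room temperature before adding 50 nM substrate. Cleavage followed by reads at 0 and 15 min; normalized data fitted to a four-parameter Hill curve.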

Assay [3] concerns the target M-phase phosphoprotein 8 (Homo sapiens) (UniProt Q99549). Description: qHTS Validation Assay for Inhibitors for MPP8 Chromodomain Interactions with Methylated Histone Tails (AID 488949). Note: nearly all actives have a fitted effect of over 55% in size. Note: potency is the fitted concentration of half-maximal effect. Summed up: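 50 nM MPP8 + 50 nM b-H3K9me3 peptide, PBS pH 7.4/0.01% Tween-20, 30 min RT; + cpd 30 min RT; + AlphaScreen donor/Ni-chelate acceptor beads 10 ug/mL final, 30 min dark; luminescence read.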

Assay [4] addresses Chromobox protein homolog 1 (Homo sapiens) (UniProt P83916). Description: qHTS Validation Assay for Inhibitors of HP1-beta Chromodomain Interactions with Methylated Histone Tails (AID 488953). Note: nearly all actives have a fitted effect of over 50% in size. Note: potency is the fitted concentration of half-maximal effect. In outline:
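Compounds pinned into a preassembled complex of HP1-beta and trimethyl-K9 histone H3(1-18) biotin peptide (50 nM each; PBS pH 7.4, 0.01% Tween-20). After 30 min, bead-based AlphaScreen detection followed.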

For assay [5], the target named is Methanococcus maripaludis chaperonin (MmCpn) (UniProt Q6LX38). Kind of assay: High-Throughput Screening for Modulators of Cytosolic Chaperonin Activity: MmCpn Primary Screen (AID 488978).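 Note: 50 nM MmCpn enzyme hydrolysing 30 µM ATP at 37 °C; 0% is about no effect.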 In outline: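 Steps: chaperonin 50 nM final; add compound, 5 min RT; start with ATP, 30 uM final; hold 10 min at 37C; add ADP Transcreener HTRF reagent, 5 min; read ex 320, em 590 and 665 nm.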

Assay [6] concerns the target Transient receptor potential cation channel subfamily V member 1 (Homo sapiens) (UniProt Q8NER1). Description: HTS Assay for Compounds that Act as Enhancers of the Vanilloid Receptor 1 (AID 488979). Note: 0% is about no effect. Summed up: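 Calcium influx kinetics via Fluo-8 (480/520 nm) in TRPV1-expressing cells, 2000/well cultured overnight at 35.5C. Compound-alone read 3 min (agonist phase), followed by EC20 capsaicin challenge for 2 min (enhancer phase).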

Assay [7] concerns the target Thyrotropin receptor (Homo sapiens) (UniProt P16473). Kind of assay: qHTS Assay for Antagonists of the Thyroid Stimulating Hormone Receptor (AID 488980). Note: series mostly up to about 58 µM; 0% is about no effect. In outline:
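Readout is cAMP by HTRF competition between cellular cAMP and cAMP-d2 for a cryptate-labelled antibody. Antagonism was assessed in TSHR-transfected HEK293 cells stimulated with 4 nM TSH (EC80, final) in the presence of RO 20-1724.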

Assay [8] addresses D(1A) dopamine receptor (Homo sapiens) (UniProt P21728). Description: HTS Assay for Allosteric Agonists of the Human D1 Dopamine Receptor: Primary Screen for Agonists (AID 488981). Note: 0% is about no effect. In outline: (§1)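 Calcium flux in an inducible, force-coupled HEK293 Trex D1 line (overnight at 30 C): agonist mode is the 180 s kinetic read after compound; potentiator mode is the following 180 s read after dopamine at EC20.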

For assay [9] the target is unchanged. Kind of assay: HTS Assay for Allosteric Agonists of the Human D1 Dopamine Receptor: Primary Screen for Potentiators (AID 488982). Note: 0% is about no effect. In outline:
as §1

Assay [10] shares this target. Kind of assay: HTS Assay for Allosteric Agonists of the Human D1 Dopamine Receptor: Primary Screen for Antagonists (AID 488983).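 Note: calcium flux response to an EC80 dopamine challenge measured with no-wash dye; % is set by controls: 0 for no effect and ±100 for the full control effect; nearly all actives have a fitted effect of over 65% in size.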 In outline:
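In this primary screen, compounds are applied to calcium-dye-loaded HEK293 T-REx cells with force-coupled D1 expression induced overnight at 30 C. An EC80 of dopamine follows the 180 s compound phase, and calcium is monitored for a further 180 s.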

Assay [11] can be described thus: Validation screen for small molecules that induce genotoxicity in human embryonic kidney (HEK293T) cells expressing luciferase-tagged ELG1 (AID 493106). Note: potency is the fitted concentration of half-maximal effect. Summed up:
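In this validation screen, increased ELG1-luciferase signal flags compounds causing genetic stress. HEK293T reporter cells are treated 16 hr (37 °C, 5% CO2), developed with ONE-Glo for 30 min at room temperature, and imaged on a CCD-based reader.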

The target of assay [12] is ATPase family AAA domain-containing protein 5 (Homo sapiens) (UniProt Q96QE3). Kind of assay: Validation screen for small molecules that inhibit ELG1-dependent DNA repair in human embryonic kidney (HEK293T) cells expressing luciferase-tagged ELG1 (AID 493107).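 Note: cells co-treated with the DNA-damaging agent 5-fluorouridine alongside compound; series mostly up to about 46 µM; % is set by controls: 0 for no effect and ±100 for the full control effect; inhibitors lower the ELG1-luciferase luminescence signal; nearly all actives have a fitted effect of over 70% in size.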 In outline:
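Compounds reducing 5-fluorouridine-driven ELG1-luciferase signal in HEK293T cells were scored; exposure lasted 16 hr at 37 °C with luminescence detected via ONE-Glo.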

For assay [13], the target named is Thyrotropin-releasing hormone receptor (Homo sapiens) (UniProt P34981). Kind of assay: qHTS for Small Molecule Agonists and Allosteric Enhancers of Human TRH Receptor: Validation Screen for Agonists (AID 493127;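 active = calcium activation more than 3 SD above the typical response in the agonist read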;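 note: intracellular calcium rise by fluo-8 fluorescence before TRH EC20 addition; 0% is about no effect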). The conditions noted are these: TRH receptor agonist cell assay; at 2 µM; stronger effect = higher value. In outline: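 Kinetic fluorescence assay of agonist-induced calcium release: overnight-plated TRHR cells, room-temperature fluo-8 loading, baseline then compound addition with per-second reads.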

A short description of assay [14]: Nrf2 qHTS screen for inhibitors: Validation (AID 493153; active = well fitted inhibition curve with a large enough effect in the main read-out, with a control signal flat, not every such curve was filed as active). The conditions noted are these: Potency: luciferase luminescence; viability change: measured here: cytotoxicity max response. In outline:
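In this counterscreened reporter format, each well gives two signals: CellTiter-Fluor fluorescence for cytotoxicity and ARE-luciferase luminescence for Nrf2 function. A549 ARE_Fluc cells in 5% FBS OPTI-MEM were exposed to compound titrations for 18-24 h.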

The nature of assay [15]: qHTS for Inhibitors of Cell Surface uPA Generation: Validation Assay (AID 493164).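 Note: RAW 264.7 macrophage cells exposed to compound for 18 h; 0% is about no effect.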 Summed up: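 Compounds are titrated over seven points (2.45 nM–38.3 uM final) onto pre-plated RAW 264.7 cells and incubated for 18 h. Retained intracellular ATP, measured with ATP-Lite, indicates blocked lethal factor entry.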
Assay [16] has as its target Galactokinase (Homo sapiens) (UniProt P51570). Description: qHTS Validation Assay for Inhibitors of Human Galactokinase (GALK) (AID 493189). Note: 0% is about no effect. Summed up: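 5 nM GALK / 100 uM galactose / 35 uM ATP, 20 mM HEPES pH8.0, 5 mM MgCl2, 60 mM NaCl, 1 mM DTT, 0.01% BSA (final). RT 1 h; Kinase-Glo Plus luminescence.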
Assay [17] is described as follows: Validation screen for small molecules that induce DNA re-replication in SW480 colon adenocarcinoma cells (AID 504364). Note: 0% is about no effect. Summed up: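 Hoechst-stained SW480 nuclei, imaged at 405 nm excitation after 48 hr compound exposure, were counted for elevated DNA content as the re-replication signal.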
Assay [18] has as its target Thioredoxin reductase 1, cytoplasmic (Rattus norvegicus) (UniProt O89049). Description: qHTS Assay for Inhibitors of Mammalian Selenoprotein Thioredoxin Reductase 1 (TrxR1) (AID 488773).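 Note: drop in NADPH fluorescence over an 8 min run after selenite addition; series mostly up to about 57 µM; % is set by controls: 0 for no effect and ±100 for the full control effect; nearly all actives have a fitted effect of over 40% in size.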 The following applies: Potency: inhibition. Summed up:
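Inhibition is scored from the loss of NADPH fluorescence between first and last reads of an 8-min kinetic run. Selenite (400 uM) was the substrate, added after 15 min compound preincubation at room temperature.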

Inconclusive results are not listed. Some structures have more than one record in an assay (separate samples or runs), and their calls can disagree. Activity calls are given as the source filed them. Unless noted, calls come from the whole dose curve; as a rule, active = well fitted curve in the direction sought with a large enough effect; inconclusive = small, poorly fitted or top-dose-only effect, or another doubt; inactive = no such curve, though single readings can be large; an effect the other way counts as inactive or inconclusive.

Chain of Transient receptor potential cation channel subfamily V member 1 (Homo sapiens) (Q8NER1 whole entry, looked up): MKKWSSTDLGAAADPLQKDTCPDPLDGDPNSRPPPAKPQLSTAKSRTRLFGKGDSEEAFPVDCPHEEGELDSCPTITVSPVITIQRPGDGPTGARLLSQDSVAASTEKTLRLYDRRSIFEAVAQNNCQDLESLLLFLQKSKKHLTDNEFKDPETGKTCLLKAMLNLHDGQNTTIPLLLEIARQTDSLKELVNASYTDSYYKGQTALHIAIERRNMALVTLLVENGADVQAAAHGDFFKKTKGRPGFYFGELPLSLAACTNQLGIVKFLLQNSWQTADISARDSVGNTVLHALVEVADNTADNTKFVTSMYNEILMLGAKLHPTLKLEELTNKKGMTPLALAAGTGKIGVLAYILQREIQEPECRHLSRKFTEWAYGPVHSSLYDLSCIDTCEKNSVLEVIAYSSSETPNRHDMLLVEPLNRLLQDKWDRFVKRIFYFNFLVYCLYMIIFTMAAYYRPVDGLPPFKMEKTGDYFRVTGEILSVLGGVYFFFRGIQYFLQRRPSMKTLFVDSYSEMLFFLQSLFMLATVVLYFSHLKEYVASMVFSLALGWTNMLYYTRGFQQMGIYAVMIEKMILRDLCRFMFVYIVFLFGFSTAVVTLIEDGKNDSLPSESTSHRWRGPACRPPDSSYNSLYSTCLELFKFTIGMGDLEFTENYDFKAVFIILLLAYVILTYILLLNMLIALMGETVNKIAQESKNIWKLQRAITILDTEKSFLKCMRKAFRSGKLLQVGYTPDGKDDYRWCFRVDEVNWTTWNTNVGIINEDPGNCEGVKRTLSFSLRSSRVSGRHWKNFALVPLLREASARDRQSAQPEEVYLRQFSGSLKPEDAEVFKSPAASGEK
Chain of Thyrotropin receptor (Homo sapiens) (P16473 whole entry, looked up): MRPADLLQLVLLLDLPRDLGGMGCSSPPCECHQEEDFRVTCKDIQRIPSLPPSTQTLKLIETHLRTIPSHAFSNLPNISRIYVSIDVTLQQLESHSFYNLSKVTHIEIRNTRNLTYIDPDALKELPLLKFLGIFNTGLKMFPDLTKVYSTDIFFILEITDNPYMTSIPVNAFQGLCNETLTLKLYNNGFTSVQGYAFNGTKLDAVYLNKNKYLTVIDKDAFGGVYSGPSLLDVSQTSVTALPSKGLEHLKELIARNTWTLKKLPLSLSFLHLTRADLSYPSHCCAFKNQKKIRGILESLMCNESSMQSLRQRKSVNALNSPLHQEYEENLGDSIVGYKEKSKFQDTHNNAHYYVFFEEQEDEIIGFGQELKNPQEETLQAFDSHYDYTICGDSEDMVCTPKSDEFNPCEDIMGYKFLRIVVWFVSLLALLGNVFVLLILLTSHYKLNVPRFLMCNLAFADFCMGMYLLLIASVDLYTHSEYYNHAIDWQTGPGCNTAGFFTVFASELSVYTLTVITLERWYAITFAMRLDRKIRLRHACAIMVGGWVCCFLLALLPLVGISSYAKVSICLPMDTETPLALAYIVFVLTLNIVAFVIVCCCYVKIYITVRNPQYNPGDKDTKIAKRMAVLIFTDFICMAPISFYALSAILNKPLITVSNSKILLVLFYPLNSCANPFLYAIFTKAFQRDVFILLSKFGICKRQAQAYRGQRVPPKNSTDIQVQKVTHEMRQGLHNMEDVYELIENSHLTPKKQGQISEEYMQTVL
Chain of Flap endonuclease 1 (Homo sapiens) (P39748 whole entry, looked up): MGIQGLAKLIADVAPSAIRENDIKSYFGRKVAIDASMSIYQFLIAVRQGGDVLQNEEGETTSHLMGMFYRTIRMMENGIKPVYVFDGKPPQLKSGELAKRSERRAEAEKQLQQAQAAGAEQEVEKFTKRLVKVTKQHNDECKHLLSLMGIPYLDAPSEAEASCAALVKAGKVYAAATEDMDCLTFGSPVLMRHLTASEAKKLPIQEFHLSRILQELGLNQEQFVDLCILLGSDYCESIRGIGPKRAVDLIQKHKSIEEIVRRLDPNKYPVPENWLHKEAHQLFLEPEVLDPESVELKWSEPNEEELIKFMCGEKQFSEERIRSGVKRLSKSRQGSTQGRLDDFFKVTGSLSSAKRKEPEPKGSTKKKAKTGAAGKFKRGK
Chain of M-phase phosphoprotein 8 (Homo sapiens) (Q99549 whole entry, looked up): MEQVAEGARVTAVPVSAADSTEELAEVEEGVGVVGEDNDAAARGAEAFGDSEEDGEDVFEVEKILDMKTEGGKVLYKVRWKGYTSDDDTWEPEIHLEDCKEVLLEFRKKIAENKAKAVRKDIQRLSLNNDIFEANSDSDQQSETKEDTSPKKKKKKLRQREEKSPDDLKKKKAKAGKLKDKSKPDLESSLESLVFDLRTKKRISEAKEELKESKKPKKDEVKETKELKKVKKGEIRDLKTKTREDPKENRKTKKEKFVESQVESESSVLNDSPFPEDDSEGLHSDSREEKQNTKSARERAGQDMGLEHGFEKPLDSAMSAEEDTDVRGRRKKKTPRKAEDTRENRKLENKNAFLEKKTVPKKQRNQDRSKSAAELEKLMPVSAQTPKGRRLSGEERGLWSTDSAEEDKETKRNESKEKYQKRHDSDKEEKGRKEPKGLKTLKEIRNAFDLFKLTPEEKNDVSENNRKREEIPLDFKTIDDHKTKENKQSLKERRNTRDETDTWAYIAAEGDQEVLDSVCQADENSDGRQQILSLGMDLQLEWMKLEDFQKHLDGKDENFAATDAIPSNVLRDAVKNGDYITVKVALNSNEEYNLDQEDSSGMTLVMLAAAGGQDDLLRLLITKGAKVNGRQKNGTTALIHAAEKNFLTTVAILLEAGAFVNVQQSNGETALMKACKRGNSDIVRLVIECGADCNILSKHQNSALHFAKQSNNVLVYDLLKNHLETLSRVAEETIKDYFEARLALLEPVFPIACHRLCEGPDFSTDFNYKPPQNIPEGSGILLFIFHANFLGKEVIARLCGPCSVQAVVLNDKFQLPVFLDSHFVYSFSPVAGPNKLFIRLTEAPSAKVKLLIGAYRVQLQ
Chain of Chromobox protein homolog 1 (Homo sapiens) (P83916 whole entry, looked up): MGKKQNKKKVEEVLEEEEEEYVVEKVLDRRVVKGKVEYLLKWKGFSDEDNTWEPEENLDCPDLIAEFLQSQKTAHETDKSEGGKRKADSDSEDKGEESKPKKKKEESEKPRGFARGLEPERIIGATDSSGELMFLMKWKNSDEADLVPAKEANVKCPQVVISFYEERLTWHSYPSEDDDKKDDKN
Chain of D(1A) dopamine receptor (Homo sapiens) (P21728 whole entry, looked up): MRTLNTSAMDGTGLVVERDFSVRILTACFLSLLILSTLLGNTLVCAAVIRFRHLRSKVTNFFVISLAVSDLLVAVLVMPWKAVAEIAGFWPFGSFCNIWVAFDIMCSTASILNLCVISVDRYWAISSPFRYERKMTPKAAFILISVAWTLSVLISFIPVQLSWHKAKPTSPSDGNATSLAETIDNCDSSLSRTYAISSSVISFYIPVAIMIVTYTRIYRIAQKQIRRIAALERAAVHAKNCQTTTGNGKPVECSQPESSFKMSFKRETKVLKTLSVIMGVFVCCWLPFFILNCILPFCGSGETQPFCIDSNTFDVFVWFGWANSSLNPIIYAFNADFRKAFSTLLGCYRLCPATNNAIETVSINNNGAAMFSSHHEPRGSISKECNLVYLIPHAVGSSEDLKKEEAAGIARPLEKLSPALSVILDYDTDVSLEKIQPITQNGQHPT
Chain of Methanococcus maripaludis chaperonin (MmCpn) (Q6LX38 1-543): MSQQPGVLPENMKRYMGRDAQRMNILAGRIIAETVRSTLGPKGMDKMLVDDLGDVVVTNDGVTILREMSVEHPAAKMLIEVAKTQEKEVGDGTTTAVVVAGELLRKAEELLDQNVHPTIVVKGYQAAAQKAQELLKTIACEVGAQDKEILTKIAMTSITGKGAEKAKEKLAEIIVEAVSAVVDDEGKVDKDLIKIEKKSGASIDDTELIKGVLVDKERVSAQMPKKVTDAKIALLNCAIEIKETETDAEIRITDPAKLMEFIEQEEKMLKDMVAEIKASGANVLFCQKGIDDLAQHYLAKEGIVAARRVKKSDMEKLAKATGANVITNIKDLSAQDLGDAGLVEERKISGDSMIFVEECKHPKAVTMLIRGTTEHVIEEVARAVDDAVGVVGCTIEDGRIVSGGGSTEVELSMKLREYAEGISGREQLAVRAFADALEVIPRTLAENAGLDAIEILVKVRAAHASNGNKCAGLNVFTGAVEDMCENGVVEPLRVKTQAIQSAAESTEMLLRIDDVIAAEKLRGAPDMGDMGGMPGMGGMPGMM
Chain of Thyrotropin-releasing hormone receptor (Homo sapiens) (P34981 whole entry, looked up): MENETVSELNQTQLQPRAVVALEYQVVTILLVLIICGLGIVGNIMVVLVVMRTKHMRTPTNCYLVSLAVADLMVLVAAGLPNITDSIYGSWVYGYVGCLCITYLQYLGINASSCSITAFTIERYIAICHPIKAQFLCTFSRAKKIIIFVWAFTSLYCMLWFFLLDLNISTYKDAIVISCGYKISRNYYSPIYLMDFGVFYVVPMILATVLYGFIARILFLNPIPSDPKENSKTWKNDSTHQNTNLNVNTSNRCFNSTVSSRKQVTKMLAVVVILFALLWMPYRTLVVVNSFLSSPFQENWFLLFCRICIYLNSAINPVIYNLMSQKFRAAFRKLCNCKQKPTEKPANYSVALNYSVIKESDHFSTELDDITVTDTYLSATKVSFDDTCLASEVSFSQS
Chain of Thioredoxin reductase 1, cytoplasmic (Rattus norvegicus) (O89049 whole entry, looked up): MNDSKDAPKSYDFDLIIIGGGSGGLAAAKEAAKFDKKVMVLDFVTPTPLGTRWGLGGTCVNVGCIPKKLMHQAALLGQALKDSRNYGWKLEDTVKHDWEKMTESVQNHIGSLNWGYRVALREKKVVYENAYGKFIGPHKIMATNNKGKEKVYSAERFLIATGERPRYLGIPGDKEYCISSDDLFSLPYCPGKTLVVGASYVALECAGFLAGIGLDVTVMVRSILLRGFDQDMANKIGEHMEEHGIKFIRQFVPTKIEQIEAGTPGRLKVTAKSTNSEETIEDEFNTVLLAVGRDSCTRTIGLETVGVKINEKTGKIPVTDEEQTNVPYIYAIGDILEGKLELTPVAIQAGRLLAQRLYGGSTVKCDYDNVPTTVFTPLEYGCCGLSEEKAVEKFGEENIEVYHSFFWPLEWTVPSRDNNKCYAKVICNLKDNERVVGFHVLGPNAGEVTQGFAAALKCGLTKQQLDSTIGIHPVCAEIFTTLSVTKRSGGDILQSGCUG

Take `O=C(O)c1cc(=O)c2c(Cl)cc(Cl)cc2[nH]1`: the Potency entry in assay [1], in [2], in assay [3], in assay [4], in [8] and in assay [9] was “inactive” each time. For the same compound, the Potency result in [10], in [11], in assay [12], in assay [14], in assay [16] and in assay [17] was “inactive” in each case. The compound was called inactive in [5], in assay [6], in assay [7] and in assay [15]. For the same compound, the activation in assay [13] was 1.56% (inactive). Further, the viability change in assay [14] is -1.84%.
As to `CC(N)C(=O)OC(C)(C)Cc1ccc(Cl)cc1` (configuration not stated), the Potency result in assay [1], in assay [18], in [10], in assay [11], in assay [12] and in assay [14] was “inactive” throughout. For the same compound, the result in assay [5] and in [15] was inactive. For the same compound, the viability change in assay [14] was 7.67%.
Regarding `O=C(/C=C/c1ccc(O)cc1)c1ccc(O)cc1O`, the Potency entry in assay [1], in [2], in [3], in assay [9], in assay [10] and in [14] was “inactive” in each case. Moreover, in [16], the Potency result is “inactive”. Further, the outcome in [5], in assay [6], in [7] and in assay [15] was inactive. Also, in assay [11], the Potency is 8.2 µM (active). For the same compound, the activation in assay [13] is -5.19% (inactive). Further, the viability change in assay [14] was -0.936%.
With `Cc1ccc(O)c(N=Nc2ccccc2)n1`, the Potency result in assay [1], in assay [2], in [8], in assay [9], in [10] and in assay [14] was “inactive” throughout. For the same compound, in assay [17], the Potency result is “inactive”. Moreover, the Potency is 39.8 µM (active) and inactive in assay [3]; 44.7 µM (active) in assay [4]; 2.59 µM (active) in [11]. Also, the outcome in [6] and in assay [7] was inactive. The activation in assay [13] was 0.875% (inactive). In addition, the viability change in [14] amounted to 0.002%.
For the compound `O=C1/C(=C/c2ccsc2)CC/C1=C\c1cccs1`, the Potency entry in assay [1], in assay [2], in assay [3], in [8], in assay [9] and in [10] was “inactive” each time. In addition, the Potency entry in [12] and in assay [14] was “inactive” in each case. The compound was called inactive in assay [5]. In addition, the Potency in assay [11] was 23.1 µM (active). The viability change in [14] was -8.76%.
For the compound `CC(=O)N[C@H](C(=O)O)C(C)(C)SN=O`, the Potency entry in [1], in [2], in [3], in assay [4], in assay [8] and in assay [9] was “inactive” throughout. The Potency result in assay [10], in assay [11], in [12], in assay [14] and in [17] was “inactive” throughout. Also, the compound was classed as inactive in assay [5], in assay [6] and in [7]. Also, in assay [13], the activation is 0.812% (inactive). Further, the viability change in [14] was -5%.
